Drawing on PubChem BioAssay AID1441 (NMMLSC, 2008), this text covers binding response (% of control) for 96 compounds.

Hit rate of the full screen: of about 220,000 compounds, about 830 (0.38%) were called active. Only a selection was taken, and actives are over-represented in it overall. Unmarked numbers belong to inactive results. The rule behind the calls is not given here.

The target in the assay is Regulator of G-protein signaling 16 (Homo sapiens) + Guanine nucleotide-binding protein G(o) subunit alpha (Homo sapiens) (UniProt O15492+P09471). The assay is described as follows: modulators of RGS16 binding to Galphao, primary screen, biochemical, human proteins, multiplexed bead flow cytometry (AID 1441).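 Note: Galphao activated by GDP with aluminum fluoride before binding.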 The following applies: bead-based flow cytometry RGS16-Galphao binding, fluorescence; at 10 µM; actives lie on both sides. On the technique in general: Flow cytometry measures light scatter and fluorescence of single cells or particles in a stream.
Chain of Regulator of G-protein signaling 16 (Homo sapiens) + Guanine nucleotide-binding protein G(o) subunit alpha (Homo sapiens) (O15492 whole entry, looked up): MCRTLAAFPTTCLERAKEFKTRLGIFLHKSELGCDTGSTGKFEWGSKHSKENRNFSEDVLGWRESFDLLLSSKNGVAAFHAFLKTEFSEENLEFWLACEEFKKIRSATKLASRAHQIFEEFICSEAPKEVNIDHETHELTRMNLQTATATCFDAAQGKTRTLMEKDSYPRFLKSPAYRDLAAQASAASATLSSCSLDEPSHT
Chain of Regulator of G-protein signaling 16 (Homo sapiens) + Guanine nucleotide-binding protein G(o) subunit alpha (Homo sapiens) (P09471 whole entry, looked up): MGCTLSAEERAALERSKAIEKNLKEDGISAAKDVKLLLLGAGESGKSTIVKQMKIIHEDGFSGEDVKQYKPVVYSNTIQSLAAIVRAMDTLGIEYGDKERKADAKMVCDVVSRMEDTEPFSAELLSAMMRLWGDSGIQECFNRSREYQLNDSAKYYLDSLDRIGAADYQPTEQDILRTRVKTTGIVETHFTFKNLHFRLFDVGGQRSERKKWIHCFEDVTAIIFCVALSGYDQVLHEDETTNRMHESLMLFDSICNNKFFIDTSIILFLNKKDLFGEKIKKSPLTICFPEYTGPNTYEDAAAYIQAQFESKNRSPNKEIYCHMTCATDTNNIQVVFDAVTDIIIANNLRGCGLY
For `N#Cc1ccc(CSc2nnc3ccccn23)cc1`, the binding response (% of control) is 101%.
As for `Cc1ccc(-n2c(SCC(=O)Nc3ccc4c(c3)OCO4)nnc2-c2ccccn2)cc1`, the figure is 96.8%; as for `O=C(Nc1ccccc1)c1cc2ccccc2[nH]1`, 13.8% (active); as for `Cn1c(=O)c2c(n(Cc3ccccc3)c1=O)NC(=O)C2CC(=O)N1CCc2ccccc2C1` (stereo unspecified), -1.02% (active).
The same measure for `CC(Sc1nnc2c(n1)C1CCC2(C)C1(C)C)C(=O)Nc1ccccc1` (stereo unspecified): 102%.
As for `COc1cc(OC)c(C(=O)N2CCCC2)cc1OC`, the figure is 100%; as for `COC(C[C@H](O)CC(=O)COCc1ccccc1)OC`, 110%; as for `C=CCNC(=O)/C(=C\c1cccc([N+](=O)[O-])c1)NC(=O)c1ccccc1`, 98%.
Turning to `NC(=O)CSc1c[nH]c2ccccc12`, the binding response (% of control) was 19.6% (active).
As for `CCOC(=O)C1C(c2ccc(Cl)cc2)NC(=S)NC1(O)C(F)(F)F` (stereo unspecified), the figure is 102%.
As for `O=C(Cn1ncc(N2CCCC2)c(Br)c1=O)c1ccc(Cl)cc1`, the figure is 103%.
The same measure for `COc1ccc2c(c1)CC[C@@H]1[C@@H]2CC[C@]2(C)C(=O)CC[C@@H]12`: 101%; for `O=C(/C=C/c1ccco1)Nc1cccc(-c2nc3ccccc3[nH]2)c1`: 98.3%; for `Cc1ccc(S(=O)(=O)CC(=O)Nc2c(C)n(C)n(-c3ccccc3)c2=O)cc1`: 98%.
For the compound `CC(C)=C1SC(N2CCN(c3ccc(C)c(Cl)c3)CC2)=NC1=O`, the binding response (% of control) was 99.9%.
As for `COc1ccccc1C1CCN(C(=S)Nc2ccc(Br)cc2)CC1`, the figure is 98%.
In the case of `CC1CCN(Cc2nc(-c3ccc(Cl)cc3)no2)CC1`, the binding response (% of control) was 108%.
Take `Cc1cc(C)cc(N(C(C)C(=O)Nc2c(C)n(C)n(-c3ccccc3)c2=O)S(C)(=O)=O)c1` (stereo unspecified): the binding response (% of control) was 109%.
As for `CC(=O)N(CN1C(=O)C2C3C=CC(C3)C2C1=O)c1cccc(Cl)c1` (stereo unspecified), the figure is 104%; as for `COc1ccccc1-n1cn[nH]c1=S`, 102%.
As for `O=C(NCc1ccccc1)c1ccc(CNc2c(N3CCCC3)c(=O)c2=O)cc1`, the figure is 102%; as for `NC(=O)CC(NC(=O)Cc1cccc2ccccc12)c1ccc(NCc2cc(F)ccc2F)c([N+](=O)[O-])c1` (stereo unspecified), 100%.
Consider `COC(=O)c1c(C)[nH]c(C)c1-c1ccc([N+](=O)[O-])cc1`, for which the binding response (% of control) is 85.3%.
In the case of `COc1ccc(C(CC(=O)N2CCN(c3ccccc3)CC2)c2c(O)cc(OC)cc2OC)cc1` (stereo unspecified), the binding response (% of control) was 99.5%.
The same measure for `COC(=O)c1ccccc1OCC(=O)N1CCN(c2ccc(Cl)cc2)CC1`: 461% [activator] (active).
Take `COc1ccc(CCNC(=O)C(=O)Nc2ccc3nc4n(c(=O)c3c2)CCCCC4)cc1OC`: the binding response (% of control) is 105%.
As for `COc1ccc(CN(Cc2ccc(OC)cc2)C(=O)c2cccs2)cc1`, the figure is 99%; as for `COc1ccc(/C(O)=C2\C(=O)C(=O)N(Cc3ccco3)C2c2ccc(OC)cc2OC)cc1` (stereo unspecified), 97.2%.
The same measure for `CC(C)=NN1C(=O)c2ccccc2NC1(C)C`: 120%; for `CCCOc1ccc(Cc2c(Cl)nc(SC)nc2NC)cc1`: 97.7%.
The same measure for `Fc1cc(F)c2nc(Nc3nc4c(F)cccc4s3)sc2c1`: 192% [activator] (active); for `Cc1ccc(NC(=O)NCC(c2cccnc2)N2CCOCC2)cc1` (stereo unspecified): 105%; for `CC(=O)NCCn1c(SCC(=O)Nc2ccc(C)cc2)nc2ccccc2c1=O`: 197%.
In the case of `CCOC(=O)CSc1nc2c(c(=O)n(Cc3ccccc3Cl)c(=O)n2C)n1C`, the binding response (% of control) was -55.5% (active).
As for `CSCC[C@H](NC(=O)CCCn1nnc2ccccc2c1=O)C(=O)O`, the figure is 104%.
As for `CCCC[C@@H]1CN=C(N)N1CCc1cc(C(F)(F)F)cc(C(F)(F)F)c1`, the figure is 100%; as for `COc1cc(C2/C(=C(\O)c3ccc4c(c3)CC(C)O4)C(=O)C(=O)N2Cc2ccco2)ccc1O` (stereo unspecified), -10.7% (active); as for `NC(=O)c1c(Nc2nc3c(F)cccc3s2)sc2c1CCCC2`, 95%.
In the case of `O=C(CCNc1n[nH]c(=O)[nH]c1=O)N/N=C\c1ccc(Br)cc1`, the binding response (% of control) was 100%.
Regarding `CCOc1ccc(NC(=O)CSc2nc3ccccc3c(=O)n2Cc2cccs2)cc1`, the binding response (% of control) was -1.24% (active).
As for `CN(C)CCOc1cccc(Br)c1`, the figure is 103%.
The same measure for `O=C(Nc1ccc(Cl)cc1)/C(=C1\CCCN1)[N+](=O)[O-]`: 97.8%; for `Cc1ccc(C(=O)N/C(=C/c2cccnc2)C(=O)O)cc1`: 100%.
As for `C/C(=N\NS(=O)(=O)c1ccc(Br)cc1)c1cccs1`, the figure is -881% (active); as for `O=S(=O)(c1ccccc1)N1CN(Cc2ccc(F)cc2)c2nc3ccccc3nc21`, 100%.
Consider `Cc1ccccc1NC(=S)N(CCCN1CCOCC1)Cc1cccs1`, for which the binding response (% of control) was 181% [activator] (active).
As for `Nc1ccc(C(=O)OCC(=O)NC2CCS(=O)(=O)C2)cc1[N+](=O)[O-]` (stereo unspecified), the binding response (% of control) is -10.3% (active).
Turning to `O=C(CSc1nnc(-c2cccs2)n1Cc1ccccc1)N1CCc2ccccc2C1`, the binding response (% of control) was 101%.
The same measure for `Oc1ccc(N=Nc2nccs2)c(O)c1`: -16.2% (active); for `O=C(O)Cc1sc(-c2ccc(C(=O)O)cc2)nc1-c1ccccc1`: 99.1%; for `CCOC(=O)CSc1nc2c(c(=O)n(C)c(=O)n2C)n1Cc1ccccc1F`: 102%.
As for `Cc1c(C(=O)Nc2ccccc2Cl)oc2ccc(S(=O)(=O)N3CCC4(CC3)OCCO4)cc12`, the figure is 107%; as for `CC1Cc2ccccc2N1CC(=O)Nc1ccc(S(N)(=O)=O)cc1` (stereo unspecified), 93.2%.
Turning to `O=C(NCCc1ccccc1)/C(=C\c1ccc([N+](=O)[O-])cc1)NC(=O)c1ccccc1`, the binding response (% of control) was 101%.
As for `O=C(COc1ccccc1)N1CCc2ccccc2C1`, the figure is 102%; as for `COc1ccc(S(=O)(=O)N(C)C)cc1NC(=O)CSc1ncccn1`, 101%; as for `NS(=O)(=O)c1cccc(NC(=O)CSc2nc3ccccc3n2-c2ccccc2)c1`, 105%.
The same measure for `O=C(CN1CCN(c2ccc(Cl)cc2)CC1)N1CCCC1`: 101%; for `Cc1ccc(-n2c(Cc3cccs3)nnc2SCC(=O)OC(C)C)cc1`: 103%.
The same measure for `O=C(NNC(=S)NC1CCCCC1)c1ccccc1Cl`: 99.1%.
As to `O=C1CCC(=O)N(O)CCCCCNC(=O)CCC(=O)N(O)CCCCCNC(=O)CCC(=O)N(O)CCCCCN1`, the binding response (% of control) was 40.8%.
The same measure for `CCN1CCN(C(=O)/C=C\C(=O)O)CC1`: 101%.
The same measure for `CCOc1c(Nc2cccc(Cl)c2)c(=O)c1=O`: 119%; for `CC(C)(C)NC(=O)c1cccc(NC(=O)Cc2ccc(Br)cc2)c1`: -3.28% (active); for `CC(=O)N1N=C(c2ccncc2)OC1(Cc1ccccc1)Cc1ccccc1`: 96.5%.
As for `Cc1ccc(Cl)cc1NC(=S)N(CCN(C)C)Cc1cccs1`, the figure is 99.5%.
For the compound `O=C(Cc1cccs1)Nc1cccc(-c2nc3ccccc3[nH]2)c1`, the binding response (% of control) was 97.3%.
Regarding `CSc1sc(C(=O)NNC(=O)c2ccc(Cl)cc2)c2c1C=CCC2`, the binding response (% of control) was 92.2%.
As for `CCN(CC)CCn1c(N)c(S(=O)(=O)c2ccccc2)c2nc3ccccc3nc21`, the figure is 104%.
Turning to `CCCC(=O)n1nc(-c2ccccc2)nc1N`, the binding response (% of control) is 14.9% (active).
The same measure for `Cc1nn(-c2ccccc2)c(=O)c2noc(C)c12`: 102%; for `NC(=O)c1nnsc1-c1ccc(-c2snnc2C(N)=O)cc1`: 103%.
The same measure for `O=C(Nc1ccc(S(=O)(=O)Nc2nccs2)cc1)c1cc(=O)[nH]c2ccccc12`: 100%.
The same measure for `COc1ccc(-n2c(SCC(=O)OC(C)C)nnc2-c2ccccn2)cc1`: 242% [activator] (active).
As for `COc1ccc(OC)c(-n2c(-c3ccn[nH]3)n[nH]c2=S)c1`, the binding response (% of control) is 102%.
Take `CC(=O)Nc1ccc(/C=N/Nc2ccc(C(=O)c3c(C)cc4ccccn34)cc2[N+](=O)[O-])cc1`: the binding response (% of control) is 89.3%.
The same measure for `COCCCN1C(=O)C(=O)/C(=C(/O)c2ccc3c(c2)CC(C)O3)C1c1cccnc1` (stereo unspecified): 68.3%; for `CCOC(=O)C1=C(C)NC(=O)N(C(C)=O)C1c1ccc(Cl)cc1` (stereo unspecified): 109%.
The same measure for `CC(C)(CNC(=O)c1ccc(Cl)c(S(=O)(=O)N2CCc3ccccc3C2)c1)N1CCOCC1`: 96.9%; for `CC(C)(C)C1CCC(=NNC(=O)c2cc(-c3ccccc3)n[nH]2)CC1` (stereo unspecified): 85.9%; for `O=C(Nc1ccc2cn[nH]c2c1)c1ccc(S(=O)(=O)N2CCOCC2)cc1`: 92.3%.
As for `Cc1cccc(NC(=O)c2nc[nH]c2C(=O)NCC(=O)OCc2ccccc2)c1`, the figure is 110%.
As to `Cc1nn(-c2ccccc2)c(C)c1C(=O)OCC(=O)NC(=O)NC1CCCCC1`, the binding response (% of control) is 98.5%.
For the compound `COc1ccc(-c2nn(-c3ccccc3)cc2/C=N/Nc2ccccn2)cc1OC`, the binding response (% of control) was 112%.
The same measure for `COc1ccc(-c2nn(-c3ccccc3)cc2C(=O)Nc2nc(CC(C)=O)ns2)cc1`: 95.8%; for `O=C(Nc1cccnc1Oc1ncnc2cc(Cl)ccc12)c1ccc(F)cc1`: 102%.
The same measure for `O=C(O)c1ccccc1C(=O)Nc1ccccc1[N+](=O)[O-]`: 96.6%; for `CN1CCN(C(=O)C2C3C=CC(C3)C2C(=O)O)CC1` (stereo unspecified): 102%.
The same measure for `CCOC(=O)c1c(CC(C)C)csc1/N=C/C1=C(O)CCCC1=O`: 103%; for `O=C(NCCCn1ccnc1)C(=O)NCC1OCCN1S(=O)(=O)c1cc(F)ccc1F` (stereo unspecified): 105%.
Regarding `CCc1cccc(C)c1NC(=S)N(CCCN1CCN(C)CC1)Cc1cccs1`, the binding response (% of control) was 105%.
Turning to `Cc1ccc(S(=O)(=O)c2c(N)n(C)c3nc4ccccc4nc23)cc1`, the binding response (% of control) is 101%.
The same measure for `NC(=S)Nc1c(Cl)cccc1Cl`: 98.9%; for `COc1ccc(/C=N/n2nnnc2N)cc1OC`: 125%; for `CN1CCN(C(CNS(=O)(=O)c2cccs2)c2cccnc2)CC1` (stereo unspecified): -5.62% (active).
As for `Cc1cs/c(=N\N=C\c2ccc(O)cc2)n1Cc1ccco1`, the figure is 104%.
